Assay results reported in PubChem BioAssay AID2279 (Southern Research Specialized Biocontainment Screening …, 2010).
Measured potencies and affinities stand elsewhere.

assay: CCR5-tropic HIV-1 fusion blockers – cell-based, CCR5-tropic Env, dose response (AID 2279); conditions: CCR5-tropic HIV-1 Env, reporter read-out; series mostly up to 50 µM; inhibition: at the top concentration; call rule not given here

inhibition, inactive:
CC(c1ccccc1)N1C(=O)c2ccc(C(=O)Nc3ccc(Br)cc3C(=O)O)cc2C1=O (centres undefined) 1.67%, CCOc1cc(/C=C2\C(=O)N(c3cccc(C(=O)O)c3)N=C2C(F)(F)F)ccc1OCC(=O)Nc1ccccc1OC 25.7%, O=C1N/C(=N\S(=O)(=O)c2ccccc2)S/C1=C\c1cc([N+](=O)[O-])ccc1O -8.05%, COc1cc(NS(=O)(=O)c2ccc(Nc3nc(-c4ccccc4)cs3)cc2)nc(OC)n1 11.2%, N#Cc1c(-c2ccccc2)nc(SCc2cccc(C(F)(F)F)c2)[nH]c1=O -4.86%, Cc1c(CCC(=O)O)c(=O)oc2c(C)c3occ(-c4ccc(Cl)cc4)c3cc12 11.6%, O=C(O)COc1ccc(/C=N/NC(=O)c2ccc(-c3csc(Nc4ccc(Cl)cc4)n3)cc2)cc1 7.13%, CC1=C(C(=O)OC(C)C)C(c2ccc(Cl)cc2)n2c(s/c(=C\c3ccc(OCC(=O)O)cc3)c2=O)=N1 (centres undefined) 23.1%, CCCCCOc1ccc(C2C(C(=O)c3ccc(C)o3)=C(O)C(=O)N2c2cc(C)on2)cc1 (centres undefined) 37.2%, COc1cc(/C=C2\C(=N)N3N=C(S(C)(=O)=O)SC3=NC2=O)ccc1OC(=O)c1cccs1 -6.46%, O=[N+]([O-])c1cc(Cl)cc(/C=N/NC(=S)Nc2ccc(S(=O)(=O)N3CCOCC3)cc2)c1O 17.4%, Cc1cc(Cl)ccc1OC(C)C(=O)Nc1ccc(S(=O)(=O)Nc2cnc3ccccc3n2)cc1 (centres undefined) 22.9%, COc1cc(/C=C2/SC(=S)N(CC(=O)O)C2=O)ccc1OCC(=O)Nc1ccc(C)c(C)c1 -12.3%, O=C1NC(=Nc2ccccc2Cl)S/C1=C\c1cccc([N+](=O)[O-])c1O 4.34%
